Hit rate of the full screen: of about 10,000 compounds, about 320 (3.2%) were called active. This excerpt belongs to a sample that is enriched for actives. A number with no mark means an inactive call. No stated cut-off is given here; in the data, active means CPE inhibition mostly above about 9.1% (no sharp cut-off); inactive means mostly below about 7.2%.
Test: Dengue virus cytopathic effect inhibitors, cell-based, CPE readout, HTS (AID 540333)
Conditions: Dengue virus CPE inhibition in host cells, at 20 µM; stronger effect = higher value

**Q.** Which CPE inhibition does the source give for `S=C(NCc1ccncc1)Nc1ccc(Cl)cc1` here?
**A.** 0.775%

**Q.** With `Cc1cc(C)nc(NC(=NCCc2c[nH]c3ccccc23)NC(=O)Nc2ccc(Cl)cc2)n1` as the compound, how does the CPE inhibition read?
**A.** 4.91%

**Q.** With `COCCNC(=O)c1onc(CSc2cccc(OC)c2)c1C(=O)NCCOC` as the compound, how does the CPE inhibition read?
**A.** 0.425%

**Q.** With `COC(=O)c1cc([N+](=O)[O-])ccc1N1CCN(Cc2ccccc2)CC1` as the compound, how does the CPE inhibition read?
**A.** 0.06%

**Q.** With `C[C@]1(C(=O)NCCc2c[nH]c3ccccc23)C=C[C@@H](Cc2ccccc2)N1C(=O)c1ccccc1` as the compound, how does the CPE inhibition read?
**A.** 19.4% (active)

**Q.** With `S=C(NCCc1ccccc1)N/N=C/c1ccccc1Cl` as the compound, how does the CPE inhibition read?
**A.** 18.4% (active)

**Q.** For `COc1ccc(NS(=O)(=O)c2cccc(NC(=O)CCC(=O)c3ccc(Cl)cc3)c2)cc1`, which CPE inhibition is on record?
**A.** 17.3% (active)

**Q.** Which CPE inhibition does the source give for `COc1ccccc1OCCOCCOc1ccccc1Cl` here?
**A.** inactive

**Q.** Which CPE inhibition does the source give for `COc1ccc(-n2c(SCc3ccc([N+](=O)[O-])cc3)nnc2-c2ccc(C)cc2)cc1` here?
**A.** 11.5%

**Q.** With `CC(C)(C)c1nnc(N/N=C/c2ccc(Br)cc2)n(N)c1=O` as the compound, how does the CPE inhibition read?
**A.** 27.6% (active)

**Q.** For `O=C(O)CCC(=O)Nc1ccccc1C(=O)NCc1ccccc1`, which CPE inhibition is on record?
**A.** 1.71%

**Q.** Which CPE inhibition does the source give for `COc1cccc(-c2c(-c3cc(OC)cc(OC)c3)n(C)c3ccc(Br)cc23)c1` here?
**A.** 1.34%

**Q.** With `COc1ccc(NCc2ccccc2[N+](=O)[O-])cc1OC` as the compound, how does the CPE inhibition read?
**A.** 1.54%

**Q.** With `O=S(=O)(c1ccc(-c2csc(Nc3ccc(Br)cc3)n2)cc1)N1CCCC1` as the compound, how does the CPE inhibition read?
**A.** 5.89%

**Q.** Which CPE inhibition does the source give for `CC1C=CCC2C(=O)N(c3ccc(Cl)cc3O)C(=O)C12` (stereo unspecified) here?
**A.** 28.6% (active)

**Q.** Which CPE inhibition does the source give for `CCOC(=O)c1c(C)[nH]c(C)c1C(=O)CSc1nc2ccccc2c(=O)n1-c1ccc(C)cc1` here?
**A.** inactive

**Q.** With `CC(=O)Nc1ccccc1C(=O)C(=O)Nc1cccc(C(=O)NCc2ccccc2)c1` as the compound, how does the CPE inhibition read?
**A.** inactive

**Q.** For `CCc1nc(C#N)c(N2CCOCC2)o1`, which CPE inhibition is on record?
**A.** 0.655%

**Q.** For `CCOC(=O)c1c(C)[nH]c(C(=O)/C(C#N)=C/c2ccc(OCC)cc2)c1C`, which CPE inhibition is on record?
**A.** 0.085%

**Q.** With `CC(=O)N1c2ccccc2[C@H](C)[C@H]1C` as the compound, how does the CPE inhibition read?
**A.** inactive

**Q.** For `CN(C)S(=O)(=O)c1cccc(NC(=O)CCSc2ccc(Cl)cc2)c1`, which CPE inhibition is on record?
**A.** inactive

**Q.** With `N#C/C(=C\c1ccc(Sc2ccccc2)o1)c1nc2ccccc2[nH]1` as the compound, how does the CPE inhibition read?
**A.** 13% (active)

**Q.** Which CPE inhibition does the source give for `O=C(CSc1nnc(CNC(=O)C23CC4CC(CC(C4)C2)C3)n1-c1ccc(F)cc1)Nc1ccc(F)cc1` here?
**A.** 3.73%

**Q.** For `CC(C)CNC(=O)c1ccccc1NC(=O)/C=C/c1cccc([N+](=O)[O-])c1`, which CPE inhibition is on record?
**A.** inactive

**Q.** For `CC1=NN(c2ccccc2)C(=O)/C1=C/c1ccc[nH]1`, which CPE inhibition is on record?
**A.** inactive

**Q.** Which CPE inhibition does the source give for `O=C(CNC(=O)C12CC3CC(CC(C3)C1)C2)N1CCN(S(=O)(=O)/C=C/c2ccccc2)CC1` here?
**A.** 0.155%

**Q.** Which CPE inhibition does the source give for `CC(=O)c1cccc(NC(=O)CCCOc2ccc(C)cc2)c1` here?
**A.** inactive

**Q.** For `CCOC(=O)C1C(C(=O)OCC)C1(c1ccccc1)c1ccccc1` (stereo unspecified), which CPE inhibition is on record?
**A.** 0.545%

**Q.** With `CSc1ccc(/C=C/C(=O)c2ccc(O)cc2)cc1` as the compound, how does the CPE inhibition read?
**A.** inactive

**Q.** With `Cc1cc(C)nc(NS(=O)(=O)c2ccc(NC(=O)C3(c4ccccc4)CCCC3)cc2)n1` as the compound, how does the CPE inhibition read?
**A.** inactive

**Q.** With `CC(C)/C=N/NC(=O)c1cccc(N2CCCC2=O)c1` as the compound, how does the CPE inhibition read?
**A.** 0.335%

**Q.** With `NS(=O)(=O)c1cccc(NC(=O)CSc2ncc(C(F)(F)F)cc2Cl)c1` as the compound, how does the CPE inhibition read?
**A.** 3.56%

**Q.** Which CPE inhibition does the source give for `CCCCCCCNC(=O)C1(CC2CC(c3ccc(Cl)cc3)=NO2)CCN(C(=O)C2(C)CC2)CC1` (stereo unspecified) here?
**A.** 1.24%

**Q.** For `CCOC(=O)C1=C(Nc2ccccc2)CC(C)(O)C(C(=O)OCC)C1c1ccc(Cl)cc1` (stereo unspecified), which CPE inhibition is on record?
**A.** 26.4% (active)

**Q.** Which CPE inhibition does the source give for `CS/C(=N\S(=O)(=O)c1cccs1)Nc1cccc(Cl)c1C` here?
**A.** inactive

**Q.** With `O=C1c2cccc(OCc3ccc(F)cc3)c2CCN1Cc1ccc(F)cc1` as the compound, how does the CPE inhibition read?
**A.** 7.61%

**Q.** With `O=C(Nc1nc(-c2ccc(Cl)cc2)cs1)NC1CCCCC1` as the compound, how does the CPE inhibition read?
**A.** 20.3% (active)

**Q.** With `COc1cccc(NC(=O)CN(C)C(=O)COc2ccc3ccccc3c2)c1` as the compound, how does the CPE inhibition read?
**A.** 0.135%

**Q.** Which CPE inhibition does the source give for `O=C(Nc1cccc(C(F)(F)F)c1)C(Sc1ncnc2ccccc12)c1ccccc1` (stereo unspecified) here?
**A.** 2.71%

**Q.** With `O=C1c2cccc3cccc(c23)C(=O)N1CCN1CCN(CC(O)COc2ccc3ccccc3c2)CC1` (stereo unspecified) as the compound, how does the CPE inhibition read?
**A.** inactive

**Q.** Which CPE inhibition does the source give for `N#Cc1c(NC(=S)NC(=O)c2ccccc2)sc2c1CCCC2` here?
**A.** 1.09%

**Q.** Which CPE inhibition does the source give for `O=C(C[n+]1cc(-c2ccccc2)n2c1CCC2)Nc1nc(-c2ccccc2)cs1` here?
**A.** 4.34%

**Q.** For `COc1ccccc1[C@@H]1C(c2cccc(Cl)c2)=NN(c2ccccc2)[C@H]1C(=O)N1CCOC1=O`, which CPE inhibition is on record?
**A.** 19.3% (active)

**Q.** For `O=C(Nc1ccc(N2C(=O)c3cccc4cccc(c34)C2=O)cc1)c1ccc(N2CCCCC2)c([N+](=O)[O-])c1`, which CPE inhibition is on record?
**A.** 2.95%

**Q.** For `Cc1cc(-c2n[nH]c(=S)n2/N=C/c2ccccc2[N+](=O)[O-])n[nH]1`, which CPE inhibition is on record?
**A.** 0.73%

**Q.** With `O=S(=O)(Nc1cccc2c1CCCC2)c1ccc(Cl)cc1` as the compound, how does the CPE inhibition read?
**A.** 21.1% (active)

**Q.** With `COc1ccc([C@@H]2C(C#N)=C(N)S[C@@H](c3ccccc3)[C@@H]2[N+](=O)[O-])cc1` as the compound, how does the CPE inhibition read?
**A.** 0.405%

**Q.** For `Cc1ccc(CN2CCc3c(OCc4ccc(F)cc4)cccc3C2=O)cc1`, which CPE inhibition is on record?
**A.** 23.2% (active)

**Q.** Which CPE inhibition does the source give for `COC(=O)c1sccc1N/N=C/c1cccc(OC)c1O` here?
**A.** 2.21%

**Q.** With `COC(=O)c1ccc(NC(=O)CSC2=NCCN2)cc1` as the compound, how does the CPE inhibition read?
**A.** 0.235%

**Q.** With `Cc1cc(-c2n[nH]c(=S)n2/N=C/c2cc([N+](=O)[O-])ccc2Cl)n[nH]1` as the compound, how does the CPE inhibition read?
**A.** 10.9% (active)

**Q.** With `CCC(=O)NC(Nc1nc(C)cs1)(C(=O)OC)C(F)(F)F` (stereo unspecified) as the compound, how does the CPE inhibition read?
**A.** 0.32%

**Q.** For `Nn1cnc2c(c1=O)C1(CCCCC1)Cc1ccccc1-2`, which CPE inhibition is on record?
**A.** 0.27%

**Q.** With `Cc1ccccc1N=Cc1cc2c(cc1O)OC(N)=C(C#N)C2c1ccccc1` (stereo unspecified) as the compound, how does the CPE inhibition read?
**A.** 0.055%

**Q.** With `CC(=O)Nc1ccc(S(=O)(=O)NCCSCc2cccc(Cl)c2)cc1` as the compound, how does the CPE inhibition read?
**A.** 1.06%

**Q.** For `CCOc1ccc(/C=C/C(=O)Nc2ccccc2C(F)(F)F)cc1`, which CPE inhibition is on record?
**A.** inactive
